Reference: PubChem BioAssay (EPA / NIEHS)
Inconclusive results are not listed. The source made the active and inactive calls. The calls were made as follows: active = hit-call score of the fitted dose curve at least 0.9, where 1 is the maximum; inconclusive = response in the unintended direction; inactive = score below 0.9.

Biological target: sheep Cyclooxygenase-1 (Cox1), PTGS1 (gene 443551) (UniProt P05979)
Assay: NVS_ENZ_oCOX1: NovaScreen (NVS) Enzymatic Assay for sheep Cyclooxygenase-1 (Cox1) (AID 2283239);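 also: actives reduce cyclooxygenase activity so potencies are for inhibitors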
Method: NVS_ENZ_oCOX1 is a biochemical, single-readout assay that uses extracted gene-proteins from Ovine seminal vesicles in a tissue-based cell-free assay. Measurements were taken 0.66 hour after chemical dosing in a 96-well plate.NVS_ENZ_oCOX1 is one of one assay component(s) measured or calculated from the NVS_ENZ_oCOX1 assay. It is designed to make measurements of enzyme activity, a form of enzyme reporter, as detected with absorbance signals by Colorimetric technology.Data from the assay component NVS_ENZ_oCOX1 was analyzed into 1 assay endpoint. This assay endpoint, NVS_ENZ_oCOX1, was analyzed in the positive analysis fitting direction relative to DMSO as the negative control and baseline of activity. Using a type of enzyme reporter, loss-of-signal activity can be used to understand changes in the enzymatic activity as they relate to the gene PTGS1. Furthermore, this assay endpoint can be referred to as a primary readout, because this assay has produced multiple assay endpoints where this one serves a enzymatic activity function. To generalize the intended target to other relatable targets, this assay endpoint is annotated to the oxidoreductase intended target family, where the subfamily is cyclooxygenase.
Binding assays used specific radioligands (tritiated, iodinated) with non-radioactive competitive displacement ligands in agonist or antagonist protocols (as indicated) and various reference compounds and inhibitors to titrate specific binding to receptors and transporters. Most enzyme assays (CYPs, kinases, phosphatases, proteases, HDACs) used recombinant protein and specific substrates (fluorescence mostly, some colorimetric and radioactive) and inhibitors, followed by a biochemical separation of substrate and product. All assays for the biochemical HTS were initially run in duplicate at a single concentration (10 uM for CYP450 assays and 25 uM for all others). […] Each assay was run with positive and negative controls, and concurrent controls on every plate. The follow-up (secondary) screen tested active chemical-pairs in concentration series, as well as a few additional assays not tested in the primary screen, some selected negative inactives, and several cases re-run in the concentration series for confirmatory purposes.

Sequence of sheep Cyclooxygenase-1 (Cox1), PTGS1 (gene 443551) (P05979 whole entry, looked up): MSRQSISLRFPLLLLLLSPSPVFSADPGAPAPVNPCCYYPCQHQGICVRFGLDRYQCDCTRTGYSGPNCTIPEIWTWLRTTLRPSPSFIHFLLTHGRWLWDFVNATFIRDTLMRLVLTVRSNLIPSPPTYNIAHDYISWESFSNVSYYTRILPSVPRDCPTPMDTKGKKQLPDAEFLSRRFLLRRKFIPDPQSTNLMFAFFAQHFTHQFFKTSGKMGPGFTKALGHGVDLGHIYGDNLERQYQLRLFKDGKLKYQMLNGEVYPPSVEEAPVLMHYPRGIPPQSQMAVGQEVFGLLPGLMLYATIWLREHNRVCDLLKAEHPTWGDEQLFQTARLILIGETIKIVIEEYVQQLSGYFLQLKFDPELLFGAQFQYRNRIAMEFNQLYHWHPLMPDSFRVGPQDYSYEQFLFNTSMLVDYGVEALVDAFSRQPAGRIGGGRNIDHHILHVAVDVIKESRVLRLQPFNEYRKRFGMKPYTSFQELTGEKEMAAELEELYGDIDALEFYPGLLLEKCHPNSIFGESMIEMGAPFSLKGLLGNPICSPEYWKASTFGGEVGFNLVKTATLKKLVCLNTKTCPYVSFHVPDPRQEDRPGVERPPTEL

outcome, inactive:
Oc1ccc(O)cc1
C#CC(O)C(CC)CCCC (stereo not drawn)
O=[Si]=O
CSc1ccc(Oc2ccc(S(N)(=O)=O)cc2CN(C)C)cc1C
NC(=Nc1ccccc1)Nc1ccccc1
Cn1cnc2c1c(=O)[nH]c(=O)n2C
CC(=O)S[C@H](C(=O)N[C@H]1Cc2ccccc2[C@H]2CCC[C@@H](C(=O)O)N2C1=O)C(C)C

AC50, active:
COC(=O)[C@H]1[C@H]2C[C@@H]3c4[nH]c5cc(OC)ccc5c4CCN3C[C@H]2C[C@@H](OC(=O)c2cc(OC)c(OC)c(OC)c2)[C@@H]1OC 19.5 µM
O=C1c2c(O)cccc2Cc2cccc(O)c21 3.2 µM
S=c1[nH]c2ccccc2s1 8.91 µM
COc1ccc(OC(F)(F)F)cc1CN[C@H]1CCCN[C@H]1c1ccccc1 11.6 µM
Nc1nc(=S)c2[nH]cnc2[nH]1 2.25 µM
CCN(CC)CCOc1ccc(C(=C(Cl)c2ccccc2)c2ccccc2)cc1 4.39 µM
